Laboratory results as given in ChEMBL document CHEMBL1961873, “Compounds: GSK PKIS; Assays: Nanosyn kinase panel” (2012).

Experiments:
[1] = target: Sphingosine kinase 1 (Homo sapiens) (UniProt Q9NYA1); details: at 1 µM;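 further: mean SPHK1 inhibition value reported from the GSK PKIS kinase panel screen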
[2] = target: T1, Sphingosine kinase 2 (Homo sapiens) (UniProt Q9NRA0); details: at 0.1 µM
T1 sequence (whole entry): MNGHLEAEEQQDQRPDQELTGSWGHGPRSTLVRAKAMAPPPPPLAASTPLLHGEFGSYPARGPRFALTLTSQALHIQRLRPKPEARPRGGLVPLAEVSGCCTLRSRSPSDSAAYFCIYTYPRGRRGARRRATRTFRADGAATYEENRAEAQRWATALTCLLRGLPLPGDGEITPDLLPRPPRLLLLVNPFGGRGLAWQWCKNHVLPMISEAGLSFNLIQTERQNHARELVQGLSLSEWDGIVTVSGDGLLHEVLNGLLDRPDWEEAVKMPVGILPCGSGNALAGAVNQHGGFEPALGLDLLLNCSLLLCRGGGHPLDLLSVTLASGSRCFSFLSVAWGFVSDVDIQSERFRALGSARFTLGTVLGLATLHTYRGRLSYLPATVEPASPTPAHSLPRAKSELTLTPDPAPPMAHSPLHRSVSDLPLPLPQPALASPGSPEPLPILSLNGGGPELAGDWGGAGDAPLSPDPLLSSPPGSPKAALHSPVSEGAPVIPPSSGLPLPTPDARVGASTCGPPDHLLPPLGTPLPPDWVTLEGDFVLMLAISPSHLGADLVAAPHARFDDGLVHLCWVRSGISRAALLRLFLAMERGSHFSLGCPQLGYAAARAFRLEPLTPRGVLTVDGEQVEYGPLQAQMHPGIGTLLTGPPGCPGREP

[3] = target: T1, Sphingosine kinase 2 (Homo sapiens); details: at 1 µM
[4] = target: Casein kinase II subunit alpha (Homo sapiens) (UniProt P68400); details: at 0.1 µM
[5] = target: Casein kinase II subunit alpha (Homo sapiens) (UniProt P68400); details: at 1 µM
[6] = target: T2, Inhibitor of nuclear factor kappa-B kinase subunit alpha (Homo sapiens) (UniProt O15111); details: at 0.1 µM
T2 sequence (whole entry): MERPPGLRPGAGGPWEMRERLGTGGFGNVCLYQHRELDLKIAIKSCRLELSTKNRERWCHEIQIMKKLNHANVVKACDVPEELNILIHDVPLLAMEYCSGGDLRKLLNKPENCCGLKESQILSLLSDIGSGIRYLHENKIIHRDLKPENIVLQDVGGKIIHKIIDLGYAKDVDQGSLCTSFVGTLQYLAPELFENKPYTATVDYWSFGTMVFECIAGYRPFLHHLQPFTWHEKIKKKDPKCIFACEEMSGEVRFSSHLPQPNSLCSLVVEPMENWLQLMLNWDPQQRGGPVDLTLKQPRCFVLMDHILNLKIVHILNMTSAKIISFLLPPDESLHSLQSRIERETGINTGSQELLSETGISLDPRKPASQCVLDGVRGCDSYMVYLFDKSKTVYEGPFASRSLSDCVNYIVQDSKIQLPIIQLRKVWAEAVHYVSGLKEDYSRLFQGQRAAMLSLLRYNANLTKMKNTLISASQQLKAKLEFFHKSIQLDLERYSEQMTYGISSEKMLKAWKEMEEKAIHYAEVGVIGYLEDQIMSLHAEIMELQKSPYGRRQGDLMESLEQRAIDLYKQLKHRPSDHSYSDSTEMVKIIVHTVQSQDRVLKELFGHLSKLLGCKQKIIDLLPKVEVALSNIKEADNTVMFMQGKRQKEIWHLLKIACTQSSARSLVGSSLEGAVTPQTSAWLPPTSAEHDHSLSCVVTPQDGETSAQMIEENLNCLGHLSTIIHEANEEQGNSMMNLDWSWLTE

[7] = target: T2, Inhibitor of nuclear factor kappa-B kinase subunit alpha (Homo sapiens); details: at 1 µM
[8] = target: T3, Inhibitor of nuclear factor kappa-B kinase subunit beta (Homo sapiens) (UniProt O14920); details: at 0.1 µM
T3 sequence (whole entry): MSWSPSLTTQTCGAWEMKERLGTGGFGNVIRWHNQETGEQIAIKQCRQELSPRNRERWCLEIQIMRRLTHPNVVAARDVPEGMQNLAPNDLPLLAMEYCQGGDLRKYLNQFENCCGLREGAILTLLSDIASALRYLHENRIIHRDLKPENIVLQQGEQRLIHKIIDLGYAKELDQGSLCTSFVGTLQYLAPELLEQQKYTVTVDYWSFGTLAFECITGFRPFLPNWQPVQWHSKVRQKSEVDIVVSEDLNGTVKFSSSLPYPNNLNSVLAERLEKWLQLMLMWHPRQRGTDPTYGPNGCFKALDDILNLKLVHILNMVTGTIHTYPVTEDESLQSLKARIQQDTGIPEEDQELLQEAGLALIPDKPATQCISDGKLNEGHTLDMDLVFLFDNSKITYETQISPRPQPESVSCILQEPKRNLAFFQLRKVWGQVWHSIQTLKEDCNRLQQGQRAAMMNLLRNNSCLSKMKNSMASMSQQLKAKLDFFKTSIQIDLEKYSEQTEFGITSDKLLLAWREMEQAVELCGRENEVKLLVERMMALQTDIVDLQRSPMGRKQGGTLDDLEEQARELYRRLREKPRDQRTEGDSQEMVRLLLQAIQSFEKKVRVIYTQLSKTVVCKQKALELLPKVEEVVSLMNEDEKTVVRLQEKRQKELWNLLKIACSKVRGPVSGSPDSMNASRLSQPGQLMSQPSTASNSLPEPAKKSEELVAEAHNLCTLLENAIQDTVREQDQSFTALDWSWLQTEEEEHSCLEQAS

[9] = target: T3, Inhibitor of nuclear factor kappa-B kinase subunit beta (Homo sapiens); details: at 1 µM
[10] = target: T4, Inhibitor of nuclear factor kappa-B kinase subunit epsilon (Homo sapiens) (UniProt Q14164); details: at 0.1 µM
T4 sequence (whole entry): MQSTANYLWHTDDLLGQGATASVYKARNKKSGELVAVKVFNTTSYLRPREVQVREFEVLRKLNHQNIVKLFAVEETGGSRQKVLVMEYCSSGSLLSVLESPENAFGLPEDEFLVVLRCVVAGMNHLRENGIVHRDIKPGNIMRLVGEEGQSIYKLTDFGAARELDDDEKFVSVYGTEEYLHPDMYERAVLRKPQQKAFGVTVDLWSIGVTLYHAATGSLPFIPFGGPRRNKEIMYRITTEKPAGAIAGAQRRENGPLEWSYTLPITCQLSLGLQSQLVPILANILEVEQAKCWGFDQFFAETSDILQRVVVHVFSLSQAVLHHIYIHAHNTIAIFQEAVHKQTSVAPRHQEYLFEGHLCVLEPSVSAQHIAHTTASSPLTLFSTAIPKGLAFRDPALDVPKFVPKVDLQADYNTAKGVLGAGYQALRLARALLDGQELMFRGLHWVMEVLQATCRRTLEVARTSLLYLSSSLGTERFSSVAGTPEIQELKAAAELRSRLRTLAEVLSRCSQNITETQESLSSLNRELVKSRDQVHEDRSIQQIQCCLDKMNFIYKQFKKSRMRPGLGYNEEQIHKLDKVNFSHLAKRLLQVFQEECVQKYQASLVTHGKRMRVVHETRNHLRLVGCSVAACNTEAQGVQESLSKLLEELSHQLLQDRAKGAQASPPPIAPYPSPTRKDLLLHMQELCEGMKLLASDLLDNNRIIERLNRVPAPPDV

[11] = target: T4, Inhibitor of nuclear factor kappa-B kinase subunit epsilon (Homo sapiens); details: at 1 µM
[12] = target: T5, Serine/threonine-protein kinase Nek1 (Homo sapiens) (UniProt Q96PY6); details: at 0.1 µM
T5 sequence (whole entry): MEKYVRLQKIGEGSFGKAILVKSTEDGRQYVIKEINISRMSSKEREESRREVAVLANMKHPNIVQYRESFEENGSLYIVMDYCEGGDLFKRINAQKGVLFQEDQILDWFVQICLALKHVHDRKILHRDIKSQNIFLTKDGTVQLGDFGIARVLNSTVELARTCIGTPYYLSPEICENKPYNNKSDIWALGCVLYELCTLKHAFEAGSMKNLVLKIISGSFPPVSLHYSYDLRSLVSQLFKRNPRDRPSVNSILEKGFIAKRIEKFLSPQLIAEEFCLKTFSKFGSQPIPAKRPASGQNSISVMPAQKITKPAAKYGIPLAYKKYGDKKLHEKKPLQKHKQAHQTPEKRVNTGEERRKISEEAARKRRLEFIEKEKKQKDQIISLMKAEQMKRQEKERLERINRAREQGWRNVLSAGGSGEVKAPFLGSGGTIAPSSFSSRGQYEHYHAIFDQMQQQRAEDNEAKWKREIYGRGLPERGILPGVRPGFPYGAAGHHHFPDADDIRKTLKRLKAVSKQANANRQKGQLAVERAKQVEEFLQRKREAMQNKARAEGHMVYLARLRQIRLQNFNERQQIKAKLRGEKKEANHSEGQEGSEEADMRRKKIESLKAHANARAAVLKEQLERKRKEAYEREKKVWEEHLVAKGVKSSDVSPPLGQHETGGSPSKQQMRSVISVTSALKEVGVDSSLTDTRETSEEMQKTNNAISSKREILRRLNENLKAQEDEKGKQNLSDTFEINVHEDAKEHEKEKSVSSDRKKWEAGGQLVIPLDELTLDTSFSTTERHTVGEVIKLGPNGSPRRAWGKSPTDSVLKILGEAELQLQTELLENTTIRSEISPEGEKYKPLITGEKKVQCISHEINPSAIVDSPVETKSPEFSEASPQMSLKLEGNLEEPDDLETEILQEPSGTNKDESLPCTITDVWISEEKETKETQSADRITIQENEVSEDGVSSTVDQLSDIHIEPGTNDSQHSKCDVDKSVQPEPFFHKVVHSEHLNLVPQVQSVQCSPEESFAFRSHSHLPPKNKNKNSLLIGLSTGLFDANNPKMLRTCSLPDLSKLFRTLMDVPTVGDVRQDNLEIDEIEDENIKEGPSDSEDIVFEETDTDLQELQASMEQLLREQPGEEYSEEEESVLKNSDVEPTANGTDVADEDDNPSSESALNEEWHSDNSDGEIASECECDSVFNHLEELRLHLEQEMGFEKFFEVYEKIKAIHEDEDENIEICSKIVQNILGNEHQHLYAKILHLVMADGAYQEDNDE

[13] = target: T5, Serine/threonine-protein kinase Nek1 (Homo sapiens); details: at 1 µM
[14] = target: T6, Serine/threonine-protein kinase Nek2 (Homo sapiens) (UniProt P51955); details: at 0.1 µM
T6 sequence (whole entry): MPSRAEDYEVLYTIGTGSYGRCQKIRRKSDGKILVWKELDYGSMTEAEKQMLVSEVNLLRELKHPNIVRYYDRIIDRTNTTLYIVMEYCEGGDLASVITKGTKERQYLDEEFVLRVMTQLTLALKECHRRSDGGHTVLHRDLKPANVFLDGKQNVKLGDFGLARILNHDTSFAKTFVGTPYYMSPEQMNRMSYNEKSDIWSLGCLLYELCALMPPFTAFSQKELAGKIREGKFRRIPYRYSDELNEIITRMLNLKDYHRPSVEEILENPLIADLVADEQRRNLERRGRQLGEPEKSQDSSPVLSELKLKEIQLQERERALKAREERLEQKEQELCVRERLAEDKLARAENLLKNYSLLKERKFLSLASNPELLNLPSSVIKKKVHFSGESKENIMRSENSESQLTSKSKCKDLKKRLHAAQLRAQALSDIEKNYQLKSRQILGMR

[15] = target: T6, Serine/threonine-protein kinase Nek2 (Homo sapiens); details: at 1 µM
[16] = target: Serine/threonine-protein kinase Nek6 (Homo sapiens) (UniProt Q9HC98); details: at 0.1 µM
[17] = target: Serine/threonine-protein kinase Nek6 (Homo sapiens) (UniProt Q9HC98); details: at 1 µM
[18] = target: Serine/threonine-protein kinase Nek7 (Homo sapiens) (UniProt Q8TDX7); details: at 0.1 µM
[19] = target: Serine/threonine-protein kinase Nek7 (Homo sapiens) (UniProt Q8TDX7); details: at 1 µM
[20] = target: T7, Serine/threonine-protein kinase Nek9 (Homo sapiens) (UniProt Q8TD19); details: at 0.1 µM;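 further: reported value is the mean percent inhibition of NEK9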
T7 sequence (whole entry): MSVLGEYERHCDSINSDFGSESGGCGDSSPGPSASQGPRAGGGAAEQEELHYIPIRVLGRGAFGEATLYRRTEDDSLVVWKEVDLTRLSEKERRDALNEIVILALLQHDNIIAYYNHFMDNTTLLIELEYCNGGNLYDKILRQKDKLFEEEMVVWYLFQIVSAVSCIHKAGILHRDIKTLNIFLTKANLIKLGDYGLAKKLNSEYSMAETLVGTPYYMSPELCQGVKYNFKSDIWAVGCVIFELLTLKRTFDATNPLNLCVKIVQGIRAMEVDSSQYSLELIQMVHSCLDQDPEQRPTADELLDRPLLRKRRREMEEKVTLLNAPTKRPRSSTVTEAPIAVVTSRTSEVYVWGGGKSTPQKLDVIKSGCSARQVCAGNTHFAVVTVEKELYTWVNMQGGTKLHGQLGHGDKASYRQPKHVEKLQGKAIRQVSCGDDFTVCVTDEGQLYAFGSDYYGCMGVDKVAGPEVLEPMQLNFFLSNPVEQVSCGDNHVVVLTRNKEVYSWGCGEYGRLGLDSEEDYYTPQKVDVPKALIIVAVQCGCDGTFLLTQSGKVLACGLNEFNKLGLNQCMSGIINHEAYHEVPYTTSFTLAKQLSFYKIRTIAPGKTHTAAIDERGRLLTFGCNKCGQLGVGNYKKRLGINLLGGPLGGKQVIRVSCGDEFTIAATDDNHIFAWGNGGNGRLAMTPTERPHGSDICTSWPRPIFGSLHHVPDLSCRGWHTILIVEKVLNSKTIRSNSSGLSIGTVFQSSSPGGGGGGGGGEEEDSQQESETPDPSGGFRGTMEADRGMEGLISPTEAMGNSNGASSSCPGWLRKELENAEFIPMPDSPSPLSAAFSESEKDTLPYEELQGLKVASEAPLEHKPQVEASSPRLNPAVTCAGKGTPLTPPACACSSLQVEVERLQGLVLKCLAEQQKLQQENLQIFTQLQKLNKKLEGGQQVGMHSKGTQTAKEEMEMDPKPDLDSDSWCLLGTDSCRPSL

Chain of Casein kinase II subunit alpha (Homo sapiens) (P68400 whole entry, looked up): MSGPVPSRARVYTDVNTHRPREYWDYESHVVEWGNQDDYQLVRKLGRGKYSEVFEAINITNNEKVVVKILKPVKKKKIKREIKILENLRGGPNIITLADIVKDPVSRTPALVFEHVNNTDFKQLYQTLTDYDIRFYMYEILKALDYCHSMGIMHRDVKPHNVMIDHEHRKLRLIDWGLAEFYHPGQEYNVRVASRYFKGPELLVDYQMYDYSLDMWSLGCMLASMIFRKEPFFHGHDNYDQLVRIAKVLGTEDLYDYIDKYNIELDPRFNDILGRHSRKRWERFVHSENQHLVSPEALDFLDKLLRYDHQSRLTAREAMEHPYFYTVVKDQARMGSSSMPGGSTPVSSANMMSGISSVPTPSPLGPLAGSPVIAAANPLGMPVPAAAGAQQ
Chain of Serine/threonine-protein kinase Nek7 (Homo sapiens) (Q8TDX7 whole entry, looked up): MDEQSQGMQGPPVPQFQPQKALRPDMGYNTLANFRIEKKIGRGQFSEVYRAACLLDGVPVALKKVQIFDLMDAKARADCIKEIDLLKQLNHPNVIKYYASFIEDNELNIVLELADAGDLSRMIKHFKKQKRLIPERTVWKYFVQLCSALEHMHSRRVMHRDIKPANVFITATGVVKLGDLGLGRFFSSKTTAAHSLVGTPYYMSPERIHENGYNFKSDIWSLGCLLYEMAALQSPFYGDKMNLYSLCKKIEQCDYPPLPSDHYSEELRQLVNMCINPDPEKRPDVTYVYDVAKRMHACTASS
Chain of Serine/threonine-protein kinase Nek6 (Homo sapiens) (Q9HC98 whole entry): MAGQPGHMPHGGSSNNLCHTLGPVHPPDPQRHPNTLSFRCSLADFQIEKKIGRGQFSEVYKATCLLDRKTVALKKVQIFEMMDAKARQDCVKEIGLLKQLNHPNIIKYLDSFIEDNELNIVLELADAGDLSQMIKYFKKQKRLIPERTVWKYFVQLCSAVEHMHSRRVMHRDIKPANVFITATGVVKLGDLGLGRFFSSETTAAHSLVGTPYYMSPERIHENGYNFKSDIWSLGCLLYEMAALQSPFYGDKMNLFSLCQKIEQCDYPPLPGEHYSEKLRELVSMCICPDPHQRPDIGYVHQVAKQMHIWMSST
Chain of Sphingosine kinase 1 (Homo sapiens) (Q9NYA1 whole entry): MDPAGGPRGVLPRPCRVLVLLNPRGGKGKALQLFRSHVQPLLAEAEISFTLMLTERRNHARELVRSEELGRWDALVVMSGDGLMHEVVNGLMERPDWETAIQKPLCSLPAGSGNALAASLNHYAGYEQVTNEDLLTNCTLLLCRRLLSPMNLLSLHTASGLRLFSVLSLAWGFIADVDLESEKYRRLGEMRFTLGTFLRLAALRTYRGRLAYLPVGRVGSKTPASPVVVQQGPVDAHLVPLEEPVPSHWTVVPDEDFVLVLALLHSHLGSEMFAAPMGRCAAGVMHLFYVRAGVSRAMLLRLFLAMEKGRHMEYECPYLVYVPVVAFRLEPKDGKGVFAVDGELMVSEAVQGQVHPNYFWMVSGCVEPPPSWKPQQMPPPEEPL

Compound | inhibition [1] [%] | inhibition [2] [%] | inhibition [3] [%] | inhibition [4] [%] | inhibition [5] [%] | inhibition [6] [%] | inhibition [7] [%] | inhibition [8] [%] | inhibition [9] [%] | inhibition [10] [%] | inhibition [11] [%] | inhibition [12] [%] | inhibition [13] [%] | inhibition [14] [%] | inhibition [15] [%] | inhibition [16] [%] | inhibition [17] [%] | inhibition [18] [%] | inhibition [19] [%] | inhibition [20] [%]
COc1cccc(-n2ncc3c(N/N=C/c4ccc(S(C)(=O)=O)cc4)ncnc32)c1 | 10.4 | 2.7 | -2.05 | 23.1 | 39.1 | -1.85 | -0.62 | -1.48 | -0.15 | 1.8 | 8.64 | 1.92 | 5.16 | 2.11 | 1.84 | 1.65 | -0.32 | 3.45 | 2.28 | 4.38
CC(C)c1ccc(Nc2nccc(-c3cnn4ncccc34)n2)cc1 | 7.28 | 0.26 | -0.48 | 10.7 | 43.4 | 18.7 | 64.1 | 7.7 | 23 | 4.12 | 7.95 | 3.1 | 13.5 | 3.86 | 8.45 | 1.7 | 3.3 | 3.35 | 4.87 | 11.3
